Our source for the growth values is PubChem BioAssay (NCI).

Compounds without any hit were thinned out: in the full panel of roughly 83,000, 20% have a hit.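 Negative percent growth values reflect cell death: -40 means 40% of the cells present at the start died, and -100 means all died.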 Activity calls are given as the source filed them.

The subject of the assay is SK-OV-3 ovarian. As to the kind of experiment: NCI-60 one-dose screen, 48 h (100 = growth as untreated, 0 = no growth, -100 = all killed). The settings on record: 10 µM unless noted. Here is the method: Growth inhibition of the SK-OV-3 human tumor cell line is measured as a screen for anti-cancer activity. Cells are grown in 96 well plates and exposed to the test compound for 48 hours. Compounds are tested at a single concentration, which is 10^-5 M for most compounds. The reported endpoint is percent growth (GI% or GIPRCNT), where numbers from 0 - 100% represent growth inhibition, and numbers from -100% - 0 represent cell death. For example, a value of 40 represents 60% growth inhibition. A value of 0 means no net growth occurred over the course of the experiment. A value of -40 indicates 40% of cells at the beginning of the experiment died by the end of the experiment. A value of -100 means all cells are dead at the end of the experiment.
NCI-60 Human Tumor Cell Lines Screen was performed using the standard one-dose NCI protocol, which is described in more detail at https://dtp.cancer.gov/discovery_development/nci-60/default.htm.
Compounds with GIPRCNT values below 10 were considered active. Activity score was based on GIPRCNT using the following formula: […]
Score is 0 for GIPRCNT values of 100 or above, 50 for GIPRCNT values of 0, and 100 for GIPRCNT values of -100.
On to `N#Cc1nc(-c2ccccc2)oc1S(=O)(=O)N1CCN(c2ccccc2)CC1`, for which the growth was 105% (inactive).

In the case of `COc1cc2c(cc1OCCCN1CCN(CCCOc3cc4c(cc3OC)C(=O)N3CCC[C@H]3C=N4)CC1)C=CC(C)(C)O2`, the growth is -83.9% (active).

With `COc1ccc(C2=C(Nc3ccc(C(=O)Nc4ccccc4)cc3)C(=O)N(C)C2=O)cc1`, the growth is 74.9% (inactive).

For `Cc1cc(C(=O)O)c(C)n1-c1cccc(C(=O)O)c1`, the growth was 105% (inactive).

`CN(C)CCNC(=O)c1cc2c3cc(Cl)ccc3[nH]c2c2ncccc12`: the growth is 46.1% (inactive).

On to `O=C1/C(=C/c2ccc([N+](=O)[O-])cc2)COc2ccc(O)cc21`, for which the growth is 113% (inactive).

On to `CC1=NC2=Nn3c(c4cnn(-c5ccccc5)c4n/c3=N\N)NN2C(c2ccccc2)=C1`, for which the growth is 98% (inactive).

For the compound `O=C(c1nn(-c2ccccc2)c2c1CC(NCc1ccc(F)cc1)CC2)N1CCCCC1` (stereo not given), the growth was 103% (inactive).

Consider `Cn1ccnc1C(=O)/C=C/c1ccc(C(=O)Nc2ccccc2O)cc1`, for which the growth was 54.7% (inactive).

Consider `C=C(C)[C@@H]1CC[C@]2(CO)CC[C@]3(C)[C@H](CC[C@@H]4[C@@]5(C)CC[C@H](NCO)C(C)(C)[C@@H]5CC[C@]43C)[C@@H]12`, for which the growth is -87.5% (active).

`CCC(C)(C)C(=O)O[C@H]1C[C@@H](C)C=C2C=C[C@H](C)[C@H](CC[C@@H]3CC(SCCN)CC(=O)O3)[C@H]21` (stereo not given in full): the growth was 102% (inactive).

`O=C(/C=C/c1cccc(Cl)c1)c1cccc(OCCCOc2cccc(C(=O)/C=C/c3cccc(Cl)c3)c2)c1`: the growth is 107% (inactive).

`Cc1cc(=O)n(C(=O)Nc2ccccc2Cl)c2cc(O)ccc12`: the growth was 95% (inactive).

For the compound `C/C(=N\O)c1ccc(Cl)cc1`, the growth was 108% (inactive).

In the case of `O=C(CN1CCOCC1)Nc1nc(-c2cc3ccccc3oc2=O)cs1`, the growth is 116% (inactive).

Turning to `C=CCn1c(C)nc2ccc(Nc3nc(Nc4ccc5nc(C)n(CC=C)c5c4)c4ccccc4n3)cc21`, the growth is -63.7% (active).

For `CCCn1cc2c(=O)nc3sc(Cc4ccccc4)c(C)n3c2n1`, the growth was 104% (inactive).

On to `O=C(O)c1cn(C2CC2)c2cc(N3CCN(C(=O)N(c4ccccc4)c4nc(-c5ccccc5)cs4)CC3)c(F)cc2c1=O`, for which the growth is -16.2% (active).

As for `c1ccc(-c2oc(-c3ccccc3)c(CN3CCCCC3)c2CN2CCCCC2)cc1`, the growth was 52.3% (inactive).

With `COc1c(C(=O)Nc2ccc(C)c(Br)c2)ccc2ccccc12`, the growth was 97.9% (inactive).

For `COc1ccc(C(C)=O)cc1S(=O)(=O)Nc1c(N)nc(SC)[nH]c1=O`, the growth is 124% (inactive).

As to `CC(C)=CCC[C@](C)(O)[C@H]1CC[C@]2(C)[C@@H]1CC[C@@H]1[C@@]3(C)C/C(=C/c4ccco4)C(=O)C(C)(C)[C@@H]3CC[C@]12C`, the growth is 109% (inactive).

As for `O=C1/C=C/[C@@H](O)[C@@H]2C[C@@H](O)C[C@H]2/C=C/CCC[C@H](CCc2ccccc2)O1`, the growth was 28.2% (inactive).

Turning to `COc1cc2c(cc1OCCCN1CCN(CCCOc3cc4c(cc3OC)C(=O)N3CC(F)(F)C[C@H]3C=N4)CC1)N=C[C@@H]1CC(F)(F)CN1C2=O`, the growth is 84.9% (inactive).

As for `c1cnc2c(-c3nc4ccc5[nH]ncc5c4c4c3CCCC4)c[nH]c2c1`, the growth is 51.5% (inactive).

As to `CCOC(=O)NC(C)C`, the growth was 117% (inactive).

Take `COc1ccc(/C=C/C(=O)c2cc3c(N)c(C(=O)Nc4cccc5ccccc45)sc3nc2C)cc1`: the growth is 87.7% (inactive).

Consider `Clc1ccc2c(c1)C(c1c[nH]c3ccccc13)(c1c[nH]c3ccccc13)CCO2`, for which the growth was 39.6% (inactive).

In the case of `O=C1c2ccc3c4c5ccc(c24)C(=O)N1CCCOCCCCOCCCNCc1ccc(cc1)CNCCCOCCCCOCCCN(C3=O)C5=O`, the growth was 12.9% (inactive).

As for `CCOC(=O)c1csc(NC(=O)COc2ccc(/C=C3\Oc4ccccc4C3=O)cc2)n1`, the growth was 138% (inactive).

Take `c1csc(-c2ccc(CNc3c4ccccc4nc4ccccc34)cc2)c1`: the growth was 65% (inactive).

For `Cn1cc(-c2nonc2-c2cn(C)c3ccccc23)c2ccccc21`, the growth is 18.7% (inactive).

Consider `O=[N+]([O-])c1cccc(-c2nc3cc4nc5ccccc5[nH]c4cc3n2)c1`, for which the growth is 102% (inactive).

For the compound `COc1ccc(NC2=C(I)C(=O)c3ncccc3C2=O)cc1`, the growth was 50% (inactive).

For `O=C1/C(=C/c2cn(-c3ccccc3)nc2-c2ccccc2)SC(=S)N1C1CCCCC1`, the growth was 108% (inactive).

Regarding `COc1ccc(-c2nc3cc(C(=O)NCc4ccccc4)ccc3n2C2CCCCC2)cc1`, the growth is 102% (inactive).

Take `CCC(=C(c1ccc(OCCN2CCCCC2)cc1)c1ccc(OCCN2CCCCC2)cc1)c1ccc(Cl)cc1`: the growth was -85.7% (active).

Take `CN(C)Cc1ccc(O)c(C(=O)O)c1`: the growth was 106% (inactive).

For the compound `N#Cc1c(-c2ccccc2)cc(-c2ccc(Nc3nc(Nc4ccc(Cl)cc4)nc(Nc4ccc(Cl)cc4)n3)cc2)nc1N`, the growth was 110% (inactive).

Regarding `O=C(Nc1cccc(-c2ccc(Cl)c(C(F)(F)F)c2)c1)C1CCN(Cc2cccc3cccnc23)CC1`, the growth is 55.4% (inactive).
